Source: PubChem (National Center for Advancing Translational Sciences (NCATS))
Menin MLL FP TR – qHTS Assay for Inhibitors Targeting the Menin-MLL Interaction in MLL Related Leukemias: Competition With Texas Red Labeled MLL-derived Mutant Peptide | Menin + Texas Red MLL mutant peptide, fluorescence polarization | Potency, µM (top dose mostly 61.6 µM), for the others: at the highest dose FP activity change, negative = inhibition, usual class: inhibitors | 0.23% of 270,000 active | AID 1768, 2009; active = well fitted inhibition curve with a large enough effect in the polarisation, with a control signal flat, not every such curve was filed as active; inconclusive = small, poorly fitted or top-dose-only effect, or effect the other way, or a change in a side signal; inactive = no such curve, though single readings can be large or run the other way; the % refers to the polarisation; also: potency is read from the fitted curve at half-maximal effect; % of control where 0% means no effect
Epigenetic reg – Quantitative High-Throughput Screen for Regulators of Epigenetic Control | murine LDR cells, GFP reporter derepression, 30 h | AID 1865, 2009 | Potency, µM (highest dose often 53.9 µM), for inactives: at the highest dose GFP activation, hits mostly activators | 0.2% of 280,000 active; active = well fitted activation curve with a large enough effect; inconclusive = small, poorly fitted or top-dose-only effect; also: potency is read from the fitted curve at half-maximal effect; % of control where 0% means no effect; nearly all actives have a fitted effect of over 60% in size
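Derepression of a silenced CMV-GFP reporter in murine LDR cells is scored by enumerating GFP-positive cells with a laser-scanning microplate cytometer after 30 hours of treatment at 37 C.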
ClpP mod – qHTS Assay for Activators of ClpP; ATP-dependent Clp protease proteolytic subunit (Bacillus subtilis (strain 168)), P80244; purified B. subtilis ClpP, FRET peptide cleavage, 20 min; Potency, µM (series often up to 57.5 µM), for the others: at the top dose activity change, negative = active; 1.9% of 340,000 active; active = well fitted falling curve with a large enough effect; inconclusive = small, poorly fitted or top-dose-only effect; inactive = no such curve, though single readings can be large or run the other way; also: potency is read from the fitted curve at half-maximal effect; the source files actives as falling curves though it sought activators and does not explain the sign; nearly all actives have a fitted effect of over 65% in size
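ClpP 10 microg/mL final, pH 8 Tris/KCl buffer with BSA, glycerol, Tween-20; compound pinned in; FRET-FV substrate; RT 20 min; Ex320/Em430; ΔFRET vs ADEP 5.8 microM, DMSO, no enzyme.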
MLL CXXC-DNA inh – qHTS Fluorescence Polarization Assay for Inhibitors of MLL CXXC domain - DNA interaction. AID 2662, 2010. 0.037% of 290,000 active. MLL-CXXC / FITC-HOXA9 DNA fluorescence polarization. Potency, µM (series often up to 115 µM), for the others: top-dose activity change, negative = inhibition, most hits filed as inhibitors; active = well fitted inhibition curve with a large enough effect in the polarisation, with a control signal flat, not every such curve was filed as active; inconclusive = small, poorly fitted or top-dose-only effect, or effect the other way, or a change in a side signal; inactive = no such curve, though single readings can be large or run the other way; the % refers to the polarisation; also: potency is read from the fitted curve at half-maximal effect
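Fluorescence polarization: 7 uM MLL-CXXC (stock) preincubated 5 min with compounds, then 50 nM fluorescein-HOX-A9 DNA (stock) added; 30 min ambient. Buffer 50 mM Tris-HCl pH 7.5, 50 mM NaCl, 1 mM DTT, 0.05% BSA.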
Menin MLL FP FL – qHTS Assay for Inhibitors Targeting the Menin-MLL Interaction in MLL Related Leukemias: Competition With Fluorescein Labeled MLL-derived Peptide; 290,000 tested, under 10 active; Fluorescence polarization, fluorescein-MLL peptide displacement from menin; AID 1766, 2009; FP activity change, % at 61.4 µM; active = well fitted curve in the direction sought with a large enough effect in the polarisation, not every such curve was filed as active; inconclusive = small, poorly fitted or top-dose-only effect, or effect the other way, or a change in a side signal; inactive = no such curve, though single readings can be large or run the other way; the % refers to the polarisation; also: % of control where 0% means no effect
PINK1 modulator – A Quantitative High throughput Screen to Identify Chemical Modulators of PINK1 Expression; AID 624263, 2012; Potency, µM (doses to about 76.6 µM), inactives show at the top dose activation (PINK1 increase), usual class: activators; 0.2% of 410,000 active; PINK1 immunofluorescence, high-content cytometry, 24 h; active = well fitted activation curve with a large enough effect; inconclusive = small, poorly fitted or top-dose-only effect; cell line not stated here; also: potency is read from the fitted curve at half-maximal effect; % of control where 0% means no effect; nearly all actives have a fitted effect of over 65% in size
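Fluorescence from anti-PINK1 antibody, together with nuclear and cell stains, was scanned on a laser-scanning cytometer. Before staining, stable-line cells were incubated 24 hours with compounds at 5 concentrations; primary antibody 12 h at 10 degrees C.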
* = called active by the depositor; [ ] = remark or other dose. Hits are enriched below; roughly 1.9% of the tested compounds scored in any of these assays.

How did CCN(CC)c1ccc(/C=C/C2=C3C=CC=CC3NC=C2)cc1 (configuration not stated) do in these assays?
ClpP mod: -3.6%; PINK1 modulator: 0.9%

Results for COc1cc(-c2nc(C)cnc2C)cc2c1OCCN(C(=O)Cc1cc(OC)c(OC)c(OC)c1)C2 ?
PINK1 modulator: 0.4%

Results for O=C(O)COc1ccc2nsnc2c1Cl ?
Menin MLL FP TR: 5.6%; Epigenetic reg: 0.0%; ClpP mod: 14.1µM*; MLL CXXC-DNA inh: 3.0%; Menin MLL FP FL: -0.8; PINK1 modulator: 2.4%

Results for CCOC(=O)c1ccc(NC(=S)NCCC2=CCCCC2)cc1 ?
Menin MLL FP TR: -3.6%; Epigenetic reg: 2.1%; ClpP mod: -13.9%; MLL CXXC-DNA inh: -14.9%; Menin MLL FP FL: 3.5; PINK1 modulator: 31.6µM*

How did CCN(CC)c1ccc(N=Cc2ccccc2[N+](=O)[O-])cc1 do in these assays?
Menin MLL FP TR: 17.8µM*; Epigenetic reg: 7.9%; ClpP mod: -29.1%; MLL CXXC-DNA inh: 6.7%; Menin MLL FP FL: 0.6; PINK1 modulator: 6.2%

How did CN(C)c1ccc(/C=N/NC(=S)NCc2ccco2)cc1 do in these assays?
Menin MLL FP TR: 30.9%; Epigenetic reg: 0.1%; ClpP mod: 25.1µM*; MLL CXXC-DNA inh: -4.0%; Menin MLL FP FL: 1.5; PINK1 modulator: 3.8%

How did CC(C)(C)c1ccc(C(=O)C[n+]2cc(Br)cc(Br)c2)cc1 do in these assays?
ClpP mod: -1.1%; PINK1 modulator: 0.9%

How did O=C(CN1C(=O)NC2(CCCC2)C1=O)N1CCN(S(=O)(=O)c2ccccc2)CC1 do in these assays?
Menin MLL FP TR: 13.7%; Epigenetic reg: -1.4%; MLL CXXC-DNA inh: 2.0%; Menin MLL FP FL: 0.9; PINK1 modulator: -0.2%

Results for COc1ccc(Nc2nc(C)cc(-c3cc(-c4ccccc4)on3)n2)cc1 ?
ClpP mod: 28.2µM*; PINK1 modulator: 6.2%

How did CC(C)(C)c1ccc(OCCn2c(CCNC(=O)C3CCCCC3)nc3ccccc32)cc1 do in these assays?
ClpP mod: -0.6%; PINK1 modulator: 7.8%

What do the screens show for `COc1c(C)cccc1C(=O)Nc1ccc(Cl)c(-c2nc3cc(C)ccc3o2)c1`?
Epigenetic reg: -0.2%; ClpP mod: 25.1µM*; PINK1 modulator: 4.9%

What do the screens show for `Cc1cc(=O)n2[nH]c(-c3ccc(F)cc3)cc2n1`?
Menin MLL FP TR: 3.6%; Epigenetic reg: 1.2%; ClpP mod: 15.8µM*; MLL CXXC-DNA inh: 0.8%; Menin MLL FP FL: 2.3; PINK1 modulator: -0.2%

Results for Cc1ccc(-n2nc(CO)c(C(=O)NCCCCc3ccccc3)n2)cc1 ?
Epigenetic reg: 17.5%; ClpP mod: 10µM*; PINK1 modulator: 0.0%

How did Nc1cc(C(=O)c2ccccc2)ccc1N1CCOCC1 do in these assays?
Menin MLL FP TR: -15.2%; Epigenetic reg: -2.0%; ClpP mod: -0.7%; MLL CXXC-DNA inh: 7.9%; Menin MLL FP FL: 1.1; PINK1 modulator: -0.5%

Results for Cc1ccc(-c2cc(C(=O)NCc3ccccn3)c3ccccc3n2)cc1 ?
Menin MLL FP TR: -3.4%; Epigenetic reg: 10.9%; ClpP mod: 14.1µM*; MLL CXXC-DNA inh: 16.0%; Menin MLL FP FL: 11.2; PINK1 modulator: 0.6%

Results for Cc1ccc(CN2[C@H](C)[C@H](c3ccccc3)OCCS2(=O)=O)cc1 ?
ClpP mod: -1.9%

What do the screens show for `CCN1CCN(C(=O)Nc2cccc3ccccc23)CC1`?
Menin MLL FP TR: -2.4%; Epigenetic reg: -9.3%; ClpP mod: 11.2µM*; MLL CXXC-DNA inh: -8.1%; Menin MLL FP FL: 2.0; PINK1 modulator: 2.8%

What do the screens show for `c1csc(-c2nc(NCCCN3CCOCC3)c3ccccc3n2)c1`?
Menin MLL FP TR: -1.3%; ClpP mod: 35.5µM*; MLL CXXC-DNA inh: 23.3%; Menin MLL FP FL: -2.0; PINK1 modulator: -1.8%

Results for Cc1nc(/C=C/c2ccccc2)cc(/C=C/c2ccccc2)n1 ?
Epigenetic reg: -3.2%; ClpP mod: 14.1µM*; MLL CXXC-DNA inh: -1.2%; Menin MLL FP FL: -0.3; PINK1 modulator: 12.8%

Results for O=C(O)COc1ccc(C(=O)c2cccs2)c(Cl)c1Cl ?
Menin MLL FP TR: 7.5%; Epigenetic reg: -0.3%; MLL CXXC-DNA inh: 7.2%; Menin MLL FP FL: -0.2

What do the screens show for `Cc1cc(C)cc(OCC(=O)N(Cc2ccc(N(C)C)cc2)C2CCS(=O)(=O)C2)c1` (configuration not stated)?
Epigenetic reg: -1.1%; ClpP mod: 22.4µM*; MLL CXXC-DNA inh: -8.9%; Menin MLL FP FL: 8.0; PINK1 modulator: 2.6%

What do the screens show for `COc1ccc2c(c1)OC(C)CN(CCNC(=O)C1CCOC1)C2` (configuration not stated)?
PINK1 modulator: 1.8%

What do the screens show for `O=C(C1CC(=O)N(c2ccccc2)C1)N1CCCCCC1` (configuration not stated)?
Menin MLL FP TR: -3.4%; ClpP mod: 0.3%; MLL CXXC-DNA inh: 2.1%; Menin MLL FP FL: -5.7; PINK1 modulator: 0.2%

Results for CCCCCn1c(=N)n(CC(O)COc2cccc(C)c2)c2ccccc21 (configuration not stated) ?
Epigenetic reg: 1.0%; ClpP mod: -0.4%; PINK1 modulator: -2.2%

What do the screens show for `COc1ccc2c(c1)-c1nc(-n3ncc(C(=O)N(C)C(C)c4ccon4)c3C3CC3)ncc1CC2` (configuration not stated)?
PINK1 modulator: 1.8%

What do the screens show for `O=C(Nc1ccc(NC(=O)C2CCCN2C(=O)OCc2ccccc2)cc1)c1ccco1` (configuration not stated)?
Menin MLL FP TR: 1.6%; Epigenetic reg: 0.0%; ClpP mod: -2.1%; MLL CXXC-DNA inh: 3.2%; Menin MLL FP FL: -2.9; PINK1 modulator: 0.0%

Results for Cc1cccc(C(=O)NCc2nc(-c3cccc(NC(=O)c4ccoc4C)c3)oc2C)n1 ?
PINK1 modulator: 0.3%

How did COc1ccc(-c2nc(-c3cccc(C)c3)no2)cc1OC do in these assays?
Menin MLL FP TR: 28.6%; Epigenetic reg: -1.0%; ClpP mod: 25.1µM*; MLL CXXC-DNA inh: 0.4%; Menin MLL FP FL: 0.8; PINK1 modulator: 8.3%[38.3 µM]
